Laboratory results: PubChem BioAssay (Tox21)
Where “and” joins values, the source holds several entries; their conditions need not be identical. Equal entries are not always repeated. Records with an inconclusive call do not appear. A structure can be active in one record and inactive in another. Calls of active or inactive are those of the source. Calls follow the shape of the dose curve; as a rule, active = well fitted inhibition curve with a large enough effect in the repeat runs; inconclusive = weak or mixed curves; inactive = no such curve, though single readings can be large or run the other way.
% is scaled to controls: 0 for no effect and ±100 for the full control effect; potency is read from the fitted curve at half-maximal effect.

The compounds below were run against Cytochrome P450 3A4 (Homo sapiens) (UniProt P08684) (assay: Cytochrome P450 Family 3 Subfamily A Member 4 (CYP3A4) small molecule antagonists: luciferase reporter qHTS assay (AID 1671201; also: nearly all actives have a fitted effect of over 50% in size)). Details: P450-Glo CYP3A4 enzyme, luciferin luminescence, 1 h; series mostly up to 115 µM; activity change, negative = inhibition: at the top concentration.
Sequence of Cytochrome P450 3A4 (Homo sapiens) (P08684 whole entry, looked up): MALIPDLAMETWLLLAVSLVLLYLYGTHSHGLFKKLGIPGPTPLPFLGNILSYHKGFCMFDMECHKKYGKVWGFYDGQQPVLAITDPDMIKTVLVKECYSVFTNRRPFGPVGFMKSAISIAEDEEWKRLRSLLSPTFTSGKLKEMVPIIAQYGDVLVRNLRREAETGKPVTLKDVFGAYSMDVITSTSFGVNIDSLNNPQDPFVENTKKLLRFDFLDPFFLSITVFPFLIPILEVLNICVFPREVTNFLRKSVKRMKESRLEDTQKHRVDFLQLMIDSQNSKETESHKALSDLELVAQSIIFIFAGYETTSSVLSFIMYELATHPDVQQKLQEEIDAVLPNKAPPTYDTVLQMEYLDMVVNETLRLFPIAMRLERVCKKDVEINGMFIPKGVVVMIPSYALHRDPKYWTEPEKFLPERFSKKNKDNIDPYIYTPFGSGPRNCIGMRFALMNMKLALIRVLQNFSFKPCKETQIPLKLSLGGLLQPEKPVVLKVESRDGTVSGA
From the text: National Center for Advancing Translational Sciences [NCATS]
U.S. Environmental Protection Agency [EPA]
National Institutes of Environmental Health Sciences [NIEHS]
National Toxicology Program [NTP]
U.S. Food and Drug Administration [FDA]
Cytochrome P450 (CYP) enzymes are membrane-bound hemeproteins that play a key role in metabolism of drugs and xenobiotics. Evaluation of the effect of chemicals on CYP isozymes is useful to minimize the adverse drug reactions and toxicities in drug development process. Tox21 chemicals were tested for their effect on CYP enzyme activities by using P450-Glo (TM) screening systems (Promega Corporation, Madison, WI). These systems provide a luminescent method containing proluciferin substrates and are converted to luciferin products by CYP isozymes. The luciferin products formed are detected with a luciferin detection reagent, and the amount of light produced is proportional to CYP activity. P450-Glo (TM) CYP3A4 screening system (Catalog. No. V9910) was used to detect the compounds that interfere in CYP3A4 activity. The positive control compound used for CYP3A4 assay is ketoconazole (Sigma-Aldrich, St. Louis, MO).
Tox21 Assay Protocol Summary:
Two ul of enzyme-substrate mix was dispensed into medium binding white/solid 1536-well plates (Greiner Bio-One North America Inc., Monroe, NC) using a BioRaptr Flying Reagent Dispenser (FRD, Beckman Coulter, Brea, CA). Compounds dissolved in DMSO and positive control (ketoconazole) were transferred to the assay plates at 23 nl using a Pintool station (Wako, San Diego, CA). The assay plates were incubated at room temperature for 10 min. Then 2 ul of NADPH regeneration solution was added to each well of the assay plates using an FRD and incubated at room temperature for 1 h. The reaction was stopped by adding 4 ul of detection reagent using an FRD and after 20 min incubation at room temperature the luminescence signal was measured using a ViewLux plate reader (Perkin Elmer, Shelton, CT). Data were expressed as relative luminescence units.
`CC(C)(C)NCC(O)c1cc(Cl)c(N)c(C(F)(F)F)c1` (stereo not given) was tested, and the “activity change, negative = inhibition” value was 6.76% [at 52.9 µM] (inactive). In the case of `CC(Oc1cc(Cl)c(Cl)cc1Cl)C(=O)O` (stereo not given), the “activity change, negative = inhibition” value was 47.2% (inactive). With `CC(Oc1cccc(Cl)c1)C(=O)O` (stereo not given) the “activity change, negative = inhibition” value was 12.1% (inactive). `Nc1c(Br)cc(Br)c2c1C(=O)c1ccccc1C2=O` was tested, and the activity change, negative = inhibition was 1.74% [at 23.6 µM] (inactive). For `C[N+]1(CCC(C(N)=O)(c2ccccc2)c2ccccc2)CCCCC1`, the “activity change, negative = inhibition” value was 8.51% [at 52.9 µM] (inactive). `C[N+](C)(C)CCOC(=O)C(O)(c1ccccc1)c1ccccc1` was tested, and the “activity change, negative = inhibition” value was 1.69% [at 52.9 µM] (inactive). For `CCOC(=O)c1cn2nc(OP(=S)(OCC)OCC)cc2nc1C`, the Potency was 28.3 µM (active). With `Clc1ccccc1` the “activity change, negative = inhibition” value was 14.2% (inactive). For `SCc1ccccc1`, the “activity change, negative = inhibition” value was -0.219% (inactive). For `CC[N+]1(CCOC(=O)C(O)(c2ccccc2)c2ccccc2)CCCCC1`, the “activity change, negative = inhibition” value was -12.8% [at 52.9 µM] (inactive). `CC[N+]1(C)CCCC(OC(=O)C(O)(c2ccccc2)c2ccccc2)C1` (stereo not given) was tested, and the “activity change, negative = inhibition” value was -18.9% [at 52.9 µM] (inactive). In the case of `O=C1CC[C@@]2(O)[C@H]3Cc4ccc(O)c5c4[C@@]2(CCN3CC2CC2)[C@H]1O5`, the “activity change, negative = inhibition” value was 4.23% [at 52.9 µM] (inactive). `CN1C(=O)CN=C(c2ccccc2)c2cc([N+](=O)[O-])ccc21` was tested, and the “activity change, negative = inhibition” value was 6.13% [at 52.9 µM] (inactive). In the case of `O=S(=O)(c1ccccc1)c1ccccc1`, the “activity change, negative = inhibition” value was 78.2% (inactive). In the case of `C=CCOC(=O)C(C)(C)OC(=O)c1cc(-n2c(=O)cc(C(F)(F)F)n(C)c2=O)ccc1Cl`, the Potency was 0.553 µM (active). For `OC[P+](CO)(CO)CO`, the Potency was “inactive”. `CCOc1cccc(C2(N3CCN(c4ccccc4)CC3)CCC(C)CC2)c1` (stereo not given) was tested, and the “activity change, negative = inhibition” value was -1.42% (inactive). `Cc1nnc(-c2ccccc2)c(=O)n1N` was tested, and the “activity change, negative = inhibition” value was -3.49% (inactive). With `CC(C)C1(C)N=C(c2ncccc2C(=O)O)NC1=O` (stereo not given) the “activity change, negative = inhibition” value was -4.99% (inactive). For `CCN(C(C)=O)c1cccc(-c2ccnc3c(C#N)cnn23)c1`, the “activity change, negative = inhibition” value was 40% [at 52.9 µM] (inactive). For `CC(C)c1ccc(NC(=O)N(C)C)cc1`, the “activity change, negative = inhibition” value was 5.83% (inactive). In the case of `CN(C1CCCCC1)C1CCCCC1`, the “activity change, negative = inhibition” value was -15.5% (inactive). In the case of `O=C1NC(=O)C(=O)C(=O)N1`, the “activity change, negative = inhibition” value was 7.68% (inactive). In the case of `COC1CC(=C(c2cccs2)c2cccs2)C[N+](C)(C)C1` (stereo not given), the “activity change, negative = inhibition” value was 3.41% [at 52.9 µM] (inactive). `CCC(C)(C)c1ccc(O)c(C(C)(C)CC)c1` was tested, and the Potency was 19.8 µM (active) and 25.2 µM (active). For `CCc1cnc(C2=NC(C)(C(C)C)C(=O)N2)c(C(=O)O)c1` (stereo not given), the Potency was “inactive”. For `O=[N+]([O-])O[C@H]1CO[C@H]2[C@@H]1OC[C@H]2O[N+](=O)[O-]`, the “activity change, negative = inhibition” value was 6.9% [at 52.9 µM] (inactive). In the case of `Cc1nc2ccccc2c(=O)n1-c1ccccc1Cl`, the “activity change, negative = inhibition” value was 88.7% (inactive). In the case of `CCCCCCCCCCCCN(C)C`, the “activity change, negative = inhibition” value was 1.55% (inactive). `N#CC(C#N)=Cc1ccc(O)c(O)c1` was tested, and the “activity change, negative = inhibition” value was -3.35% [at 52.9 µM] (inactive). `C[C@]12C=CC3=C4CCC(=O)C=C4CC[C@H]3[C@@H]1CC[C@@H]2O` was tested, and the Potency was 31.5 µM (active) and inactive. For `COc1cc(C[C@@H](C)N)c(OC)cc1Br`, the “activity change, negative = inhibition” value was 1.92% (inactive). In the case of `O=C=NC1CCCCC1`, the “activity change, negative = inhibition” value was -6.27% (inactive). For `CCOC(=O)NC(O)C(Cl)(Cl)Cl` (stereo not given), the “activity change, negative = inhibition” value was -23.5% [at 52.9 µM] (inactive). In the case of `C[C@H]1[C@@H]2Cc3ccc(O)cc3[C@@]1(C)CCN2C`, the “activity change, negative = inhibition” value was 2.67% [at 300 µM] (inactive). `CN[C@@H](C)[C@H](O)c1ccccc1` was tested, and the “activity change, negative = inhibition” value was -14.3% [at 52.9 µM] (inactive). For `Cc1ccc2c(C)cccc2c1`, the “activity change, negative = inhibition” value was 14.6% (inactive). `CCCCCl` was tested, and the “activity change, negative = inhibition” value was -14.7% (inactive). For `CN(C)N`, the “activity change, negative = inhibition” value was 10.2% (inactive). `COc1cc(CC#N)cc(OC)c1OC` was tested, and the “activity change, negative = inhibition” value was -9.57% [at 52.9 µM] (inactive).
